Experiments:
Assay in all cases: log2 ratio of Biotin-Ahx-Ub-VS probe labelling (fragment/DMSO); higher = less target engagement (more negative = stronger competition), active = hit call of the paper (q ≤ 0.05, log2 ratio ≤ -1)
Settings in all cases: compound concentration: 200 uM; treatment time: 3 h
[1] = molecular target: T1, ALG13 (UniProt Q9NP73)
T1 sequence (whole entry): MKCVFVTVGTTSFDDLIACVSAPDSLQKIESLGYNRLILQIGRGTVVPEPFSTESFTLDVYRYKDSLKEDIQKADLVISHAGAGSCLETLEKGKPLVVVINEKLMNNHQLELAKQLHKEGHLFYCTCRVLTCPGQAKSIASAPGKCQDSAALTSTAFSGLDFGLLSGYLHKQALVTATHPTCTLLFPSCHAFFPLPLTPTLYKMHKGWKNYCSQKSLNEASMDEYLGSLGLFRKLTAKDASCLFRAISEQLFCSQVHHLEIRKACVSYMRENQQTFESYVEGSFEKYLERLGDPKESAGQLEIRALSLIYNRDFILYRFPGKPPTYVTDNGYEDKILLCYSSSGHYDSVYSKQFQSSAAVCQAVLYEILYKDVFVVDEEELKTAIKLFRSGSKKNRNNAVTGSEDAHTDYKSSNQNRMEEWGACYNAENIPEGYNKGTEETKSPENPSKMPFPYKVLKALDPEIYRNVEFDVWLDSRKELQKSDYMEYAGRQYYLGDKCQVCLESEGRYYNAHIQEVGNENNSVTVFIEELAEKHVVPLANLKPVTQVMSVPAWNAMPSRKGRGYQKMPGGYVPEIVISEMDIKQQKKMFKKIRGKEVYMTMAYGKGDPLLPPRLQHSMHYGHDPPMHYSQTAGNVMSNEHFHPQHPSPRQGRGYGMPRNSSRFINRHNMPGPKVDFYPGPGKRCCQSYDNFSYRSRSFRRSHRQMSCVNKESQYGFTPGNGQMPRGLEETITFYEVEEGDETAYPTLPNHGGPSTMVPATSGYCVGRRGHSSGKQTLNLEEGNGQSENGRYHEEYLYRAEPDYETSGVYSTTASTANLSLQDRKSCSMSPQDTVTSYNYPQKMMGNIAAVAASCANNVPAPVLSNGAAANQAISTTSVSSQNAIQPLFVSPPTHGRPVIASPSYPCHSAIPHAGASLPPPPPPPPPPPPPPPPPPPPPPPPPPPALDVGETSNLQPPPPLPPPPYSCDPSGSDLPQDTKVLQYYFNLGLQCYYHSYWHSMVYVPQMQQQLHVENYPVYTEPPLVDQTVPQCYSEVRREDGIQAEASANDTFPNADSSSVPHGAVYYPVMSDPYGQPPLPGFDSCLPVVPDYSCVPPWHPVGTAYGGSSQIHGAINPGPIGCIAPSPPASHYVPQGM
Procedure, shortened: (§1)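 Lysate from HEK293T cells, 495 µg per sample in Tris/CHAPS/IGEPAL buffer with protease inhibitors, was treated for 3 h in triplicate with fragment at 200 µM or vehicle. Biotin-Ahx-Ub-VS was next added at 0.5 µM final for 1 h. The labelled DUBs were enriched with NeutrAvidin, digested with LysC and trypsin, and run by diaPASEF LC-MS/MS, with values given as average log2 fragment/vehicle ratios by unpaired t-test on global-median-normalised Spectronaut quantities of proteins with ≥2 unique peptides.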

[2] = molecular target: ATXN3 (UniProt P54252)
Procedure, shortened: as §1

[3] = molecular target: T2, BAP1 (UniProt Q92560)
T2 sequence (whole entry): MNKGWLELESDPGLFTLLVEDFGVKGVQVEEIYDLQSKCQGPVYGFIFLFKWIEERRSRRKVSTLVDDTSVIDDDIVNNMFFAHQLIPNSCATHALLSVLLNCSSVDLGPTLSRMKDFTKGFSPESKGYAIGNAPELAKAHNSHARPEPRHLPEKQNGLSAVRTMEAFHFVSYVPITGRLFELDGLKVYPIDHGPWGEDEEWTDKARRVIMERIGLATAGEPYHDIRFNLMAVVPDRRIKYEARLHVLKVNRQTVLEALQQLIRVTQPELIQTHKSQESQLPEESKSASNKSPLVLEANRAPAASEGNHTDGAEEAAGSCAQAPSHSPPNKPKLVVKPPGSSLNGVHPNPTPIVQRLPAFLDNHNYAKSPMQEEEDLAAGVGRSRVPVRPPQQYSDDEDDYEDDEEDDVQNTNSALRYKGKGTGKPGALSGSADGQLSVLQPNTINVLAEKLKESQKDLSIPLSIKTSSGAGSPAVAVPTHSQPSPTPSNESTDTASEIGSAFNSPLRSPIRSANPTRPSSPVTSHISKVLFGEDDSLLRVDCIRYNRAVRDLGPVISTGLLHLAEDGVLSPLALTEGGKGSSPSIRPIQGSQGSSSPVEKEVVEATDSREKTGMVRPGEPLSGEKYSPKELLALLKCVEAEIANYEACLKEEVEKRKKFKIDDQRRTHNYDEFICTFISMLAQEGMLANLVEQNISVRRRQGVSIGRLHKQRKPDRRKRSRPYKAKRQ
Procedure, shortened: as §1

[4] = molecular target: EIF3F (UniProt O00303)
Procedure, shortened: as §1

[5] = molecular target: EIF3H (UniProt O15372)
Procedure, shortened: as §1

[6] = molecular target: T3, FAM105A (UniProt Q9NUU6)
T3 sequence (whole entry): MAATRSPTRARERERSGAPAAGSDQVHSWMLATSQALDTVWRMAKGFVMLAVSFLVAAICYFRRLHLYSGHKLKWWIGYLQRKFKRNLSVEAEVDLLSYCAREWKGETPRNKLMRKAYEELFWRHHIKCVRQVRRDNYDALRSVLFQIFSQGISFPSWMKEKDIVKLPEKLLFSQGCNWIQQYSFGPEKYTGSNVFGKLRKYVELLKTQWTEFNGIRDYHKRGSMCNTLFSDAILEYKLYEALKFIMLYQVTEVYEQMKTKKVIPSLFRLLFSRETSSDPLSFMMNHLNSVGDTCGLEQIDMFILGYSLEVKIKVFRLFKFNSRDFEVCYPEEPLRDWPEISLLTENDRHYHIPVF
Procedure, shortened: as §1

[7] = molecular target: OTUB1 (UniProt Q96FW1)
Procedure, shortened: as §1

[8] = molecular target: T4, OTUD4 (UniProt Q01804)
T4 sequence (whole entry): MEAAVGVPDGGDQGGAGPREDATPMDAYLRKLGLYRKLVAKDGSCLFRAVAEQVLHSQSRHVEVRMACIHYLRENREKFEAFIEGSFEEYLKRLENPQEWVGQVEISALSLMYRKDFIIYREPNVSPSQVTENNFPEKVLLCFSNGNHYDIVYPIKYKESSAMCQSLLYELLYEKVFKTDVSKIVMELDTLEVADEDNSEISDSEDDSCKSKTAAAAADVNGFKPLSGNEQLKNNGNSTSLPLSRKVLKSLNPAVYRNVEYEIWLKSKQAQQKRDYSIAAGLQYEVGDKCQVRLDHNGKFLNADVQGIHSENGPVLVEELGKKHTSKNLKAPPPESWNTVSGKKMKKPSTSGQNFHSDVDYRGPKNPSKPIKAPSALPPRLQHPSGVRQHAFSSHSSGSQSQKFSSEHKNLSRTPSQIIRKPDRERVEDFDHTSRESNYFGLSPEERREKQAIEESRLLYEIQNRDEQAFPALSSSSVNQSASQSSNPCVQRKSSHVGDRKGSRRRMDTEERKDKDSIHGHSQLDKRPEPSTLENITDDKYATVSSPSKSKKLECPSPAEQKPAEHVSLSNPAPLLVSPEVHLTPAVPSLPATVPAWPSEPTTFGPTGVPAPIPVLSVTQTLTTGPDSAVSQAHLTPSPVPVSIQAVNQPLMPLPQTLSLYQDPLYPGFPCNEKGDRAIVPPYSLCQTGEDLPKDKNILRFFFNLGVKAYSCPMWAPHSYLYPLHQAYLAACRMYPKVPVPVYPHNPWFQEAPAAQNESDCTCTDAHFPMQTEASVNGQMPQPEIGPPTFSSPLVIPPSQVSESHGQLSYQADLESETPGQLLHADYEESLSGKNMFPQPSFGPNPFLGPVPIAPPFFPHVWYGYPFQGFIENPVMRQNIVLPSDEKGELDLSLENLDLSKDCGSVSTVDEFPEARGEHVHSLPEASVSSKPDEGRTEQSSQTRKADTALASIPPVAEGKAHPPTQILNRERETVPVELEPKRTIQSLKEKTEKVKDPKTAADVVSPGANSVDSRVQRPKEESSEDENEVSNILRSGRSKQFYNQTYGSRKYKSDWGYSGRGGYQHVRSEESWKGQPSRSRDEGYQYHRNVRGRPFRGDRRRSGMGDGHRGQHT
Procedure, shortened: as §1

[9] = molecular target: T5, OTUD5 (UniProt Q96G74)
T5 sequence (whole entry): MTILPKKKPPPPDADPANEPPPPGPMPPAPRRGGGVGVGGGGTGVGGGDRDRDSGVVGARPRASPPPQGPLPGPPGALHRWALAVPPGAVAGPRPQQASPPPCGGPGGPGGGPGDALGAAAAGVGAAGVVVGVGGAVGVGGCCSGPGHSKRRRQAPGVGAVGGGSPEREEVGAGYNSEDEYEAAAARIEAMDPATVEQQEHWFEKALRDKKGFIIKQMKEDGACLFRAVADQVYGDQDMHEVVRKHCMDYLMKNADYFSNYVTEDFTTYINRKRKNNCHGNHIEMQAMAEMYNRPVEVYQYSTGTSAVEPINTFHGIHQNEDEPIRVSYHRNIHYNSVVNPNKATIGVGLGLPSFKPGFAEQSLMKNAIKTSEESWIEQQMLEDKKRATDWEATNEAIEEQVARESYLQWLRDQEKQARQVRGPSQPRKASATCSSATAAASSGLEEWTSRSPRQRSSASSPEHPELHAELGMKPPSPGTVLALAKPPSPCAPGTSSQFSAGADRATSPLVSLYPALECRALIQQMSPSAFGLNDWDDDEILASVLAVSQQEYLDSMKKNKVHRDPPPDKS
Procedure, shortened: as §1

Measured: log2 ratio of Biotin-Ahx-Ub-VS probe labelling

OTUB1, sequence (Q96FW1 whole entry): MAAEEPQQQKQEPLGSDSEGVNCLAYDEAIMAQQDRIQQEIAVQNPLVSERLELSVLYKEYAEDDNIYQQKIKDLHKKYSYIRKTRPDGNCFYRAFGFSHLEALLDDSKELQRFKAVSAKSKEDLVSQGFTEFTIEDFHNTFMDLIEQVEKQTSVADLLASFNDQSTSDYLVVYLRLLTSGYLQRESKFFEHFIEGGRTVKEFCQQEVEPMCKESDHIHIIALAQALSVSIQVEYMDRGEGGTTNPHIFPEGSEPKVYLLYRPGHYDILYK
EIF3F, sequence (O00303 whole entry): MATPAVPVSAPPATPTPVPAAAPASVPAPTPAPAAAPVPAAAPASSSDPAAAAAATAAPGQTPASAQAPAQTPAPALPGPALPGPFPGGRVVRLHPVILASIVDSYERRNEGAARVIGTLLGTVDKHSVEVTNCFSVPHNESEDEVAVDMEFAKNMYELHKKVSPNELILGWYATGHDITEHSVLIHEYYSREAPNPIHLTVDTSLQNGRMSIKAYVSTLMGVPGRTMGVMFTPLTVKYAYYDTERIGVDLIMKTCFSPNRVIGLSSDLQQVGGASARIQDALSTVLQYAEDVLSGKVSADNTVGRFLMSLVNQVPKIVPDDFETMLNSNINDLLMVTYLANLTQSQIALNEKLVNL
ATXN3, sequence (P54252 whole entry): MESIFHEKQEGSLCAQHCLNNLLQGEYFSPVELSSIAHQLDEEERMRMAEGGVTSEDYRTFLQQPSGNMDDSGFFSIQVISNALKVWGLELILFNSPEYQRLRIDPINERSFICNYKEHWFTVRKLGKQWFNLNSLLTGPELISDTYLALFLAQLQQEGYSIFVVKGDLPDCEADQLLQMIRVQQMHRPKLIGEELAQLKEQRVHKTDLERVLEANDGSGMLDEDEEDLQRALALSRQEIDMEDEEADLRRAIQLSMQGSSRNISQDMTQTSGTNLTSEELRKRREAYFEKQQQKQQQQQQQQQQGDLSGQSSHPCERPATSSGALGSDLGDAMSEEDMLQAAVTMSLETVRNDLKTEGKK
EIF3H, sequence (O15372 whole entry): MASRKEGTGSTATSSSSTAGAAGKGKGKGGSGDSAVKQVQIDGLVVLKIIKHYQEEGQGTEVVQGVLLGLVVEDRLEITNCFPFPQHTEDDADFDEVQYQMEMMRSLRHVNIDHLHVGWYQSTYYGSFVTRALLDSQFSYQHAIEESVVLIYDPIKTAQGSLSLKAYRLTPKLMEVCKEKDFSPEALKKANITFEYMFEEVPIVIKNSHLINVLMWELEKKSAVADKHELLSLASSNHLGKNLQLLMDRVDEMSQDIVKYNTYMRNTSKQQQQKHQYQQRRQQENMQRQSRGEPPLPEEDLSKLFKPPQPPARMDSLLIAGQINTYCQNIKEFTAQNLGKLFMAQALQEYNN

O=C(CCl)N1CCOCC1C1CC1 (centres undefined)
active: [1] -1.36
inactive: [2] -0.209 | [3] -0.299 | [4] -0.527 | [5] 0.16 | [6] 0.635 | [7] -0.181 | [8] -0.865 | [9] -0.313
